Measured values: the supplement of paper PMC6555819

What was measured:
Assay in all cases: PBM binding z-score (relative to random genomic background probes); higher = stronger binding; sequences stand for … in GC…GCGATTGACAGCGTAGAATGAAGG
[1] = tested on: RARb homodimer (NR concentration 270 nM)
How it was run: (§1)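 Binding z-scores take random background probes as their reference. They come from custom Agilent 4×180K protein-binding microarrays incubated 1 h with ligand-free nuclear receptor dimers, with antibodies against each partner (one per run) detecting binding. Scanned fluorescence was regression-normalized.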

[2] = tested on: RARg:RXRa (NR concentration 270 nM, RXRa partner concentration 90 nM)
How it was run: as §1

[3] = tested on: RARg homodimer (NR concentration 270 nM)
How it was run: as §1

[4] = tested on: RXRa DBDmut IVT, anti-RXR (DBD mutation: RXRa K156A/R161A, NR concentration 90 nM)
How it was run: as §1

[5] = tested on: RXRa homodimer (NR concentration 180 nM)
How it was run: as §1

[6] = tested on: THRa:RXRa (NR concentration 90 nM, RXRa partner concentration 90 nM)
How it was run: as §1

[7] = tested on: THRa homodimer (NR concentration 90 nM)
How it was run: as §1

[8] = tested on: VDR homodimer (NR concentration 270 nM)
How it was run: as §1

| Sequence | PBM binding z-score [1] | PBM binding z-score [2] | PBM binding z-score [3] | PBM binding z-score [4] | PBM binding z-score [5] | PBM binding z-score [6] | PBM binding z-score [7] | PBM binding z-score [8] |
| --- | --- | --- | --- | --- | --- | --- | --- | --- |
| ATATGTAGGTTATCGGGTCATTCAGTTTGCGCAT | 3.05 | 3.09 | 2.5 | 1.87 | 3.47 | 3.23 | 3.19 | 4.34 |
| ACTAGTTGGTCAGCTGAGGGCACACACAATTCGG | 2.11 | 0.999 | 1.42 | 0.326 | 0.707 | 3.55 | 1.29 | 0.929 |
| TCAATGAGGTTATAAGATCAGGGAACGTTGCAAA | 0.57 | 1.52 | 0.993 | 1.75 | 2.19 | 1.84 | 0.0539 | 0.536 |
| CGAACGAGGGCATGAGTTGATAACAAATGCCGAT | 0.641 | 1.37 | 1.59 | 2.64 | 1.05 | 1.19 | -0.0778 | 1.48 |
| ACTAGCAGGCCAAGTTTGTGTCACTCAAACAAAG | 0.267 | 0.00878 | 0.0859 | -0.193 | -0.545 | -0.0341 | -0.316 | 0.051 |
| CCAGACAGATGAAAGGTAACTCAGTCTGGTACGC | 0.123 | 0.253 | 0.272 | -0.0479 | 0.612 | 0.108 | -0.299 | 0.123 |
| CGTCCAAGGTCATAGGAGGTCTGTGAAGACAGAT | 3.75 | 5.85 | 5.79 | 3.7 | 6.11 | 4.63 | 2.24 | 2.81 |
| CATATAGGGTCAGCTAGGCCAGAGTAGGGACGGC | 3.33 | 4.41 | 4.49 | 1.48 | 4.2 | 3.37 | 1.12 | 1.02 |
| TCTATTAGTTGAAGGGCAACTGACGAGTCCGTTT | 1.26 | 0.617 | 0.548 | 1.49 | 0.829 | 0.242 | -0.0338 | 1.4 |
| AGTCAAAGTTCATCTAGGTAACGTCAGATATGCT | 3.92 | 5.76 | 6.22 | 4.83 | 4.45 | 3.18 | 0.387 | 5.66 |
| GCTTGTAGATCAAGGTTAAGAACGACTAAGCTAA | 0.388 | 0.414 | 0.334 | 0.11 | 0.789 | 1.25 | -0.079 | 0.0114 |
| TATACAGGGTCAAAGGCCAGACTACGAATGTCGA | 3.59 | 5.73 | 5.23 | 3.01 | 6.99 | 3.6 | 0.88 | 2.33 |
| CGTCCAAGGTCAAGGTCAGTAAAAGAGACTCGAA | 4.79 | 6.66 | 7.87 | 3.57 | 6.53 | 4 | 3.52 | 3.34 |
| TCATATACGTAAAGGTGAAAGTCGAACGATATGA | 1.53 | 1.65 | 1.22 | 0.638 | 2.1 | 1.13 | -0.853 | -0.424 |
| ATCGAAAGGTCGTGAGGTGAGTATACAGAAAGGC | 3.07 | 4.69 | 3.9 | 1.42 | 4.97 | 3.45 | 1.47 | 1.09 |
| AATACAGGGGCACTAGGCCAGAGTAGGTACGAAT | 0.82 | 0.814 | 0.835 | 0.764 | 0.611 | 0.473 | -0.285 | 0.185 |
| ATCCCTAGGTAAGACTCAGTTCAGTGAAGAACGC | 0.754 | -0.0118 | -0.0617 | 0.567 | 0.0289 | 0.832 | 1 | 1.07 |
| ATCTCTAGCTAAAGTTCAGTGAAAGATCGATAGA | 2.45 | 1.76 | 2.45 | 0.982 | 1.11 | 0.511 | -0.124 | 1.9 |
| TCTCGGAGGACACGAAAGGTCAAAGCTCGACATC | 5.19 | 5.82 | 6.04 | 1.63 | 5.82 | 4.18 | 1.76 | 2.51 |

| Sequence | PBM binding z-score [1] | PBM binding z-score [2] | PBM binding z-score [3] | PBM binding z-score [4] | PBM binding z-score [5] | PBM binding z-score [6] | PBM binding z-score [7] | PBM binding z-score [8] |
| --- | --- | --- | --- | --- | --- | --- | --- | --- |
| TCTATTAGTTGAAGGGTAACCGACGAGTCCGTTT | 0.751 | 0.464 | 0.398 | 1.95 | 0.736 | 0.32 | 0.529 | 1.44 |
| AATACAGGGTCACTAGGGCAGAGTAGGTACGAAT | 3.68 | 5.3 | 5.01 | 2.74 | 5.8 | 3.45 | 1.6 | 2.98 |
| GCTTACGGGTCAAAGGTTTTAGCATGAATAGAAT | 2.53 | 4.83 | 4.15 | 2.2 | 6.49 | 2.76 | -0.137 | 1.41 |
| ATCGAAAGGTCGAGATGAGTATAGAGAAAGGGAA | 1.97 | 3.79 | 3.54 | 0.857 | 3.81 | 1.93 | -0.434 | 0.309 |
| CGGCCAAGGTCAATGCTAGGTCAGTGAAAGCATT | 4.9 | 7.57 | 6.96 | 3.65 | 5.16 | 4.29 | 2.46 | 2.22 |
| CCGAATGGGGCAGAAAGGTTACCATACCATCCGG | 2.38 | 1.8 | 1.36 | -0.766 | 1.91 | 1.07 | -0.641 | -0.0198 |
| TCGAGTATGTTAGGGGCATTCAGAATGGCGTCGA | 0.285 | -0.134 | -0.085 | 1.26 | 0.27 | 0.709 | -0.0845 | 1.66 |
| TCTCGGAGAACACGAAGGTCAGAGCTTTCCAGAG | 2.86 | 1.7 | 1.58 | 0.25 | 1.61 | 1.18 | -0.552 | -0.097 |
| GCTCGGAGGACAAGGTCAGAGCGTTGTCCGTAGA | 2.97 | 3.26 | 3.69 | 0.33 | 2.43 | 2.89 | 1.25 | 0.555 |
| ATATGTAGGTTACATCCGGATCATTCAGGCTATG | 0.614 | 1.02 | 1.25 | 0.718 | 1.24 | 1.3 | 0.394 | 0.331 |
| GCTCGGAGGACAAGGTTAGAGCTTTGTCCGTAGA | 0.733 | 0.376 | 1.01 | -0.384 | 0.102 | 1.28 | -0.0516 | -0.796 |
| TCTTGCAGATCAACAGGAGGTTAAGAAAGATCGA | 0.407 | 0.798 | 0.138 | 0.162 | 0.749 | 0.859 | -0.241 | -0.1 |
| AATACAGGGTCAGTAGGCCAGAGTAGGTACGAAT | 3.07 | 4.31 | 4.31 | 1.86 | 3.73 | 2.38 | 0.554 | 1.72 |
| CGAACCAGGTCATTGACAGGACAGTGAATAGTAA | 2.5 | 4.94 | 4.22 | 3.22 | 3.57 | 3.31 | 1.84 | 1.8 |
| CCGAGTACGTTATGGGGCATTCAGGCAACGGTGA | 0.358 | -0.121 | -0.0152 | 3 | -0.121 | 0.188 | -0.521 | 1.4 |
| CCAGCCAGGTGAGAAGGTAACTCAGCCTCGATTA | 0.235 | 0.0253 | 0.00676 | -0.801 | 0.0434 | 0.621 | 0.306 | -0.441 |
| TCTAGTTGGTCACGGAGGCCACACACGACGGGTA | 2.01 | 1.65 | 2.06 | 0.633 | 1.06 | 0.977 | 0.377 | 0.2 |
| AATACAGGGTCATCGTAGGCCCGAGTACGCACAG | 3.43 | 5.52 | 5.24 | 3.34 | 6.9 | 3.72 | 1.41 | 3.29 |
| TAGCCTAGGTCATGTGGGCCAGTATAGTGTCGGC | 3.33 | 3.77 | 4.65 | 0.816 | 3.13 | 2.97 | 1.48 | 0.672 |

| Sequence | PBM binding z-score [1] | PBM binding z-score [2] | PBM binding z-score [3] | PBM binding z-score [4] | PBM binding z-score [5] | PBM binding z-score [6] | PBM binding z-score [7] | PBM binding z-score [8] |
| --- | --- | --- | --- | --- | --- | --- | --- | --- |
| ACTCGGAGGACAAAGTTCAGAGCTACGCCAGTGA | 2.84 | 3.2 | 2.63 | 2.1 | 1.63 | 1.71 | -0.296 | 2.54 |
| AGAACGAGGGCACGCTGAGGTGATAGCAGAGTAG | 1.66 | 2.8 | 2.65 | 1.51 | 1.77 | 3.45 | 1.21 | 1.04 |
| CCTAGCAGGCCAGGGACACTCAAGCATTTCGCTT | 0.112 | -0.238 | -0.144 | -0.269 | -0.377 | 0.512 | 0.193 | -0.34 |
| CAAACTAGGTCTCCGGAAGGTCAAAGTCCGCATG | 4.17 | 4.36 | 3.46 | 0.358 | 3.68 | 2.88 | 1.4 | 1.84 |
| ATATGTAGGTTAGCTGGGGTCATTTAGACTAGGC | 3.75 | 3.88 | 2.65 | 2.15 | 5.02 | 5.36 | 3 | 4.51 |
| CTTCCAAGGTCATAGGAGGTCAGTGAAGACAGAT | 5.3 | 7 | 7.48 | 3.89 | 7.13 | 5.26 | 3.21 | 4.49 |
| AGAATGAGGTTAAGATCAGCGAAACAGAATACAT | 0.64 | 1.9 | 1.45 | 0.594 | 2.39 | 2.27 | 0.587 | 0.524 |
| CGTCCAAGTTCAAAGGTCAGTGAAGAGATGACGG | 4.6 | 7.24 | 6.28 | 4.85 | 8.41 | 3.84 | 0.506 | 5.47 |
| ACTTACGGGTCAACGAGGTTATCGCACGCGTATA | 3.52 | 5.86 | 5.38 | 3 | 6.75 | 4.19 | 1.23 | 4.34 |
| AGTCAAAGTTCACTAGGTAACGTTAGATTCAGCT | 3.56 | 4.93 | 5.57 | 4.15 | 4 | 2.05 | 0.157 | 3.87 |
| CGAACTAGGTCAGGACAGGACAGTGAAGGATGAT | 2.54 | 2.87 | 4.34 | 0.359 | 1.59 | 3.71 | 1.28 | -0.189 |
| CCTTACGGGTCACTGACAGGTTACAGCATTTGGA | 3.43 | 6.18 | 4.87 | 1.94 | 5.36 | 3.08 | 0.386 | 1.01 |
| CAGCCTAGGGCAGGGCCAGTATAGGAGGAACGTT | 0.0483 | -0.0952 | 0.654 | -1.36 | -0.507 | -0.901 | -0.998 | -0.621 |
| GCTAGTTGGTCAGTAGAAGGTCACACACCGGTCG | 4.34 | 4.23 | 3.7 | 0.334 | 3.35 | 2.75 | 1.59 | 1.32 |
| ATACCAATGTGATCGTGAGGTCGTTGATACTAAC | 0.979 | 0.681 | 0.227 | 0.777 | 1.06 | 2.45 | 2.24 | 2.83 |
| CCAGACAGGTGAGAAGGTAACTCATCCTCGATTA | 0.437 | 0.511 | 0.745 | 0.48 | 0.529 | 0.505 | 0.345 | -0.146 |
| GCATATAGGTAATACAAGGTTAAAGTCCGATTGT | 1.42 | 0.95 | 0.775 | 0.599 | 1.39 | 4.03 | 0.575 | 0.898 |
| TGAATGAGGTTGAAGATCAGGGAACGTGGCGTCG | -0.485 | 0.258 | 0.179 | -0.182 | 0.787 | 0.467 | -0.42 | -0.192 |
